# Values without a mark were called inactive. For part of these data: Entries with a potency or affinity are not part of this list. Some of the results follow. The source made the active and inactive calls.
# Key:
# [1] = target: Inward rectifier potassium channel 2 (Mus musculus) (UniProt P35561); assay: inhibition of Kir2.1 inward rectifier potassium flux – cell-based, FluxOR thallium flux, duplicate, confirmation (AID 2032); conditions: Kir2.1-expressing cells, FluxOR thallium flux fluorescence, at 10 µM; hits give low values
# Sequence of Inward rectifier potassium channel 2 (Mus musculus) (P35561 whole entry, looked up): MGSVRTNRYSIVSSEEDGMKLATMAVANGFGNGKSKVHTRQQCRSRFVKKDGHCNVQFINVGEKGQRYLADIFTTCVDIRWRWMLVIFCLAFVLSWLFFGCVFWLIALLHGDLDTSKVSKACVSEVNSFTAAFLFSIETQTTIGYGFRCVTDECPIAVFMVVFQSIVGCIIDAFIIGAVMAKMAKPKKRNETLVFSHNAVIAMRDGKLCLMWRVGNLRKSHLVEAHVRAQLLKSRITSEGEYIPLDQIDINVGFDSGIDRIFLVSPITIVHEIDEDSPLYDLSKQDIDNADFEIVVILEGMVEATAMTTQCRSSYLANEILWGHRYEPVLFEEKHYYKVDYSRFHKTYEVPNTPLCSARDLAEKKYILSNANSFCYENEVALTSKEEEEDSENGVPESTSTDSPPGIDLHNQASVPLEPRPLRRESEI
# [2] = parental HEK293 cell activity, no Kir2.1 – FluxOR thallium flux, duplicate, single concentration, counter-screen for Kir2.1 inhibitor project, confirmation (AID 2105;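 active = dye signal at least 3 control SD above or below untreated wells in both duplicates, raw fluorescence within 3, either direction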;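 for FluxOR signal as % of negative control (100 = no effect): percent is based on the flux ratio of peak minus minimum fluorescence over baseline F0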); conditions: parental HEK293 cells, FluxOR thallium flux fluorescence, at 10 µM; 0% = unstimulated blank wells
# [3] = parental CHO-K1 cell activation, no KCNQ2 – FluxOR thallium flux, duplicate, counter-screen for KCNQ2 potentiator project, confirmation (AID 2282;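 active = signal rise of at least 3 SD above the untreated control mean, in both duplicate wells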;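 note: counter screen of KCNQ2 potentiator hits so any rise reflects channel-independent effects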); conditions: parental CHO-K1 cells, FluxOR thallium flux fluorescence; at 10 µM; hits give high values; zero = vehicle mean+3SD, 100% = vehicle-minus-blank window
# [4] = target: Potassium voltage-gated channel subfamily KQT member 1 (Homo sapiens) (UniProt P51787); assay: KCNQ1 activation in stable CHO cells – cell-based, FluxOR thallium flux, selectivity assay for KCNQ2 potentiator project, confirmation (AID 2283;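 active = fluorescence ratio rise of at least 3 SD of vehicle wells above their mean, in both replicate wells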;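 note: 0% = vehicle mean plus 3 SD and 100% = vehicle minus unstimulated blank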); conditions: FluxOR thallium flux fluorescence, at 10 µM, hits give high values, beyond 3SD, as % of vehicle-control signal
# Sequence of Potassium voltage-gated channel subfamily KQT member 1 (Homo sapiens) (P51787 whole entry, looked up): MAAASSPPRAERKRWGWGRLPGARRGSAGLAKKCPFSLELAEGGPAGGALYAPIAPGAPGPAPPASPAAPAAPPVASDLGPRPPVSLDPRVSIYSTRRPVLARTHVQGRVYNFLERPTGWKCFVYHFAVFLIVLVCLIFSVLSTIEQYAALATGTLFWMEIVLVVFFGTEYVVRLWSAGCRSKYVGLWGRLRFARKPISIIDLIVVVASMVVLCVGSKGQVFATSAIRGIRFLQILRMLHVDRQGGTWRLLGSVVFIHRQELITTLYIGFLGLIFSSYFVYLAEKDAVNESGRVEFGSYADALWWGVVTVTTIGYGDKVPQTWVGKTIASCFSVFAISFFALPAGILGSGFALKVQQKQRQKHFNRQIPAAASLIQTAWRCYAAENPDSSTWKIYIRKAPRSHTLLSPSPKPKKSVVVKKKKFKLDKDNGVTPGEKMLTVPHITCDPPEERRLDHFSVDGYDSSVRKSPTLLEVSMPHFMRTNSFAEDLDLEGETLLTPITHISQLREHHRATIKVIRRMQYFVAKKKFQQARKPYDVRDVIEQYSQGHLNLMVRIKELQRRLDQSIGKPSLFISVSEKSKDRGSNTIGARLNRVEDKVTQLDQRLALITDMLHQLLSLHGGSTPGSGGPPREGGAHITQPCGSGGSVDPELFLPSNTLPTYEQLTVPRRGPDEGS
# [5] = target: Potassium voltage-gated channel subfamily KQT member 2 (Rattus norvegicus) (UniProt O88943); assay: KCNQ2 potassium channel activity enhancers – cell-based, CHO, FluxOR thallium flux, duplicate, confirmation (AID 2287;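 active = fluorescence ratio rising 3 SD or more over the vehicle control mean in both replicates, plus primary screen hit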;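 note: peak minus minimum thallium fluorescence divided by baseline after K/Tl stimulus; 0% = vehicle mean plus 3 SD and 100% = vehicle minus unstimulated blank difference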); conditions: CHO-KCNQ2 cells, FluxOR thallium flux fluorescence; at 10 µM; hits give high values
# [6] = target: Inward rectifier potassium channel 2 (Mus musculus) (UniProt P35561); assay: PubChem AID 2345; conditions: HEK293 Kir2.1, FluxOR thallium flux fluorescence; at 10 µM; hits give high values;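 note: 0% = vehicle mean plus 3 SD and 100% = vehicle minus no-stimulus blank window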
# [7] = tested on: TRPC4 beta (transient receptor potential cation channel C4), mouse; assay: TRPC4 cation channel opening, retest – cell-based, Fluo4 calcium, HEK293 TRPC4beta/mu-opioid, duplicates, 10 µM, confirmation (AID 2426;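 active = fluorescence ratio normalized to control raised more than 50% in primary screen plus both repeat runs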); conditions: Fluo4 calcium fluorescence, at 10 µM; hits give high values
# [8] = tested on: transient receptor potential cation channel C4 beta (TRPC4), mouse; assay: TRPC4 cation channel opening, second retest – cell-based, second round, Fluo4, HEK293 TRPC4beta/mu-opioid, 1 µM, confirmation (AID 2461;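 active = primary screen active and over 50% activation in each of two duplicate runs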); conditions: Fluo4 calcium fluorescence, at 1 µM; hits give high values
# [9] = tested on: TRPC4 (transient receptor potential cation channel C4 beta), mouse; assay: potentiation of DAMGO EC20 TRPC4 response – cell-based, second round, Fluo-4, HEK293 TRPC4beta/mu-opioid, 1 µM, confirmation (AID 2554;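 active = primary screen hit whose fluorescence ratio, in both repeats, exceeds the weak agonist control mean by 3 SD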); conditions: DAMGO EC20, Fluo-4 calcium flux, at 1 µM; hits give high values
# [10] = tested on: TRPC4 beta (transient receptor potential cation channel C4), mouse; assay: potentiation of DAMGO EC20 TRPC4 response – cell-based, Fluo-4, HEK293 TRPC4beta/mu-opioid, confirmation (AID 2555;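 active = primary screen hit whose calcium fluorescence ratio, in both repeats, exceeds the weak agonist control mean by 3 SD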); conditions: DAMGO EC20, Fluo-4 calcium flux, at 10 µM; hits give high values
# [11] = target: Potassium voltage-gated channel subfamily KQT member 2 (Rattus norvegicus) (UniProt O88943); assay: W236L mutant KCNQ2 current enhancers – cell-based, rat KCNQ2 W236L, CHO, automated patch clamp, mechanism study for KCNQ2 potentiator project (AID 2558;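 active = current increase at least 3 SD of the untreated controls above them in both duplicate recordings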); conditions: at 25 µM
# [12] = target: Short transient receptor potential channel 4 (Mus musculus) (UniProt Q9QUQ5); assay: blockers of DAMGO-evoked TRPC4 calcium flux – cell-based, Fluo4, HEK293 TRPC4beta/mu-opioid, confirmation (AID 2636;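 active = calcium signal cut by more than 3 SD below the full-agonist control yet still positive, in both repeats and the earlier primary screen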); conditions: at 10 µM; hits give high values
# Sequence of Short transient receptor potential channel 4 (Mus musculus) (Q9QUQ5 whole entry, looked up): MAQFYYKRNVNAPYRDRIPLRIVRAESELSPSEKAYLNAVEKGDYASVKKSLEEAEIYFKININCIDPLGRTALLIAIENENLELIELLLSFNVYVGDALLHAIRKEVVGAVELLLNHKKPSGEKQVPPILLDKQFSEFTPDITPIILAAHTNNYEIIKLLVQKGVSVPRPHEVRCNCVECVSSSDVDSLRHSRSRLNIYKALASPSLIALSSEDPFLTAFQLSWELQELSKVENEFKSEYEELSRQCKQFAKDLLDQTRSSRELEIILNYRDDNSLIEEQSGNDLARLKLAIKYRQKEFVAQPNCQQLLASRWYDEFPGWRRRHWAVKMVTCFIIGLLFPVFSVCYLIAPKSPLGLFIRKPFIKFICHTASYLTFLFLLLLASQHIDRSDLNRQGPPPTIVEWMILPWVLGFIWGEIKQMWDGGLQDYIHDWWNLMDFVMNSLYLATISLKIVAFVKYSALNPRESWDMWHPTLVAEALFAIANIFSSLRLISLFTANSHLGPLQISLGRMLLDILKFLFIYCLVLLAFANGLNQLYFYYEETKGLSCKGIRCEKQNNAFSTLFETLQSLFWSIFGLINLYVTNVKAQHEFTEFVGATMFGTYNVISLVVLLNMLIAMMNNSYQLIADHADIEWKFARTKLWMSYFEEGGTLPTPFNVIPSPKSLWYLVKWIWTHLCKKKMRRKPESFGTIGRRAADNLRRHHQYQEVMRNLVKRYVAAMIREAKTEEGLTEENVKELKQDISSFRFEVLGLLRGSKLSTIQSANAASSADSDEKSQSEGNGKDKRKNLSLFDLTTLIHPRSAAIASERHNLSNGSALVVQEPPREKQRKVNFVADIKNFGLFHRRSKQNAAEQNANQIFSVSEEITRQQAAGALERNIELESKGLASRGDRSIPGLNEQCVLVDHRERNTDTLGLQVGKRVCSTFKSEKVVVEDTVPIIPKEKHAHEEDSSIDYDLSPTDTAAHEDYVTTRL
# [13] = target: Short transient receptor potential channel 4 (Mus musculus) (UniProt Q9QUQ5); assay: blockers of DAMGO-evoked TRPC4 calcium flux – cell-based, second round, Fluo4, HEK293 TRPC4beta/mu-opioid, 1 µM, confirmation (AID 2637;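 active = calcium signal ratio cut to more than 3 SD under the fully stimulated control mean yet still positive, in both repeats and the primary screen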;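 note: percent of integrated ratio relative to wells lacking test compound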); conditions: at 1 µM; hits give high values
# [14] = target: Short transient receptor potential channel 4 (Mus musculus) (UniProt Q9QUQ5); assay: calcium entry via TRPC4 opening agents – cell-based, HEK293 TRPC4/mu-opioid, Fluo-4 calcium, dose response (AID 434937;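 active = primary screen activator hit with a dose response curve and TRPC4 channel activation at any tested dose; inactive = no activation, no dose response, or not a primary hit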)
# [15] = target: Short transient receptor potential channel 4 (Mus musculus) (UniProt Q9QUQ5); assay: potentiation of DAMGO-evoked TRPC4 calcium signal – cell-based, HEK293 TRPC4/mu-opioid, Fluo-4 calcium, EC20 DAMGO, dose response (AID 434941;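 active = earlier screen potentiator hit that boosts the TRPC4 ion channel at some dose, with a dose response; inactive = no potentiation, no dose response, or not a prior hit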;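 note: calcium entry triggered by an EC20 dose of DAMGO at the co-expressed mu-opioid receptor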)
# [16] = target: Short transient receptor potential channel 6 (Mus musculus) (UniProt Q61143); assay: TRPC6 blockade by TRPC4 inhibitor hits – cell-based, HEK293, membrane potential dye, duplicate, selectivity assay for TRPC4 inhibitor project, confirmation (AID 434948;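 active = active in primary screen and both duplicates, each dropping signal beyond three positive-control SD with fluorescence still positive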); conditions: HEK293 TRPC6, membrane potential dye fluorescence, at 10 µM, stimulated with maximal-effect acetylcholine; hits give high values
# Sequence of Short transient receptor potential channel 6 (Mus musculus) (Q61143 whole entry, looked up): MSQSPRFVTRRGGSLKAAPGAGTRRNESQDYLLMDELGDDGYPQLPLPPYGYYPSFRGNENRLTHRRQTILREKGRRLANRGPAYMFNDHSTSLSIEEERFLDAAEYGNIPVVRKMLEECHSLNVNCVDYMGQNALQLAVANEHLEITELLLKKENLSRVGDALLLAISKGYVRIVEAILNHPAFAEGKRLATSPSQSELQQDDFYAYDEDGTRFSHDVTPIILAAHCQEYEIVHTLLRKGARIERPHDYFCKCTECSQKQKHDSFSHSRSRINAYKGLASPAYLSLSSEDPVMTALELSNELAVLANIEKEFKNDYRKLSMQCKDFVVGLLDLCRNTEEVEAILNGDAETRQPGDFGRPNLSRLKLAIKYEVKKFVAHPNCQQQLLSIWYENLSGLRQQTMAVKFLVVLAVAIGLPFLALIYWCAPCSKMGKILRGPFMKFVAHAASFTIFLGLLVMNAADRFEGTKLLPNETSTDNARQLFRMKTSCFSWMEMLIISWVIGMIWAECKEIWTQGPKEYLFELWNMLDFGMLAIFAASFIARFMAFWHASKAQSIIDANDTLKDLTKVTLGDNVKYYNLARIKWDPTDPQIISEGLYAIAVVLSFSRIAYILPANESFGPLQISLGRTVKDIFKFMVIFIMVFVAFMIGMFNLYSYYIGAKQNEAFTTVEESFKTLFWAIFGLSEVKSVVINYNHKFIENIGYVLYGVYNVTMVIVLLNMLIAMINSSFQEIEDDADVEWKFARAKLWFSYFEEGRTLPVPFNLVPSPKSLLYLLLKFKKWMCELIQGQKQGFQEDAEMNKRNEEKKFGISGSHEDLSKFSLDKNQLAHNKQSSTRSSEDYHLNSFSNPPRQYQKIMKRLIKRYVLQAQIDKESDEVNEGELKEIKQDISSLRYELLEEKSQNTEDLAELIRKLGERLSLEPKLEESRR
# [17] = target: Short transient receptor potential channel 6 (Mus musculus) (UniProt Q61143); assay: TRPC6 opening by TRPC4 activator hits – cell-based, HEK293, membrane potential dye, duplicate, selectivity assay for TRPC4 activator project, confirmation (AID 434950;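 active = membrane potential signal rise above negative control mean plus 3 SD in both duplicates, also active in the earlier TRPC4 screen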); conditions: HEK293 TRPC6, membrane potential fluorescence, at 10 µM; activation: hits give high values; outcome: activation
# [18] = target: Short transient receptor potential channel 6 (Mus musculus) (UniProt Q61143); assay: positive modulators of mouse TRPC6 channel – HEK293 cells, membrane potential dye, duplicate, selectivity assay for TRPC4 potentiator project, confirmation (AID 434952;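 active = compound raising the membrane signal above positive-control mean plus 3 SD in both repeats, and a primary screen hit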); conditions: HEK293 TRPC6, membrane potential dye fluorescence, at 10 µM, maximal acetylcholine added after compound; hits give high values
# [19] = target: Short transient receptor potential channel 4 (Mus musculus) (UniProt Q9QUQ5); assay: calcium flux activators in TRPC4/5HT1a cells, counter-screen for TRPC4 activator project, cell-based, second counter screen, HEK293 TRPC4/5HT1a, Fluo-4 (AID 434977;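 active = calcium signal rise above buffer-control mean plus 5 SD in both duplicates, and also a hit in the primary screen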); conditions: Fluo-4 calcium flux, at 10 µM; hits give high values
# [20] = serotonin-gated TRPC4 signal block – cell-based, second counter screen, HEK293 TRPC4/5HT1a, Fluo-4, counter-screen for TRPC4 inhibitor project, confirmation (AID 434978;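 active = primary screen active whose calcium signal fell more than 3 SD beyond the full-serotonin control mean in both duplicate plates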); conditions: Fluo-4 calcium flux, at 10 µM, serotonin added to trigger calcium flux; hits give high values
# [21] = tested on: TRPC4 (mouse), co-expressed with 5HT1a in HEK293; assay: enhancement of serotonin-evoked TRPC4 response – cell-based, second counter screen, HEK293 TRPC4/5HT1a, Fluo-4, counter-screen for TRPC4 potentiator project, confirmation (AID 434979;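 active = signal rise over 3 SD above mean of control wells given weak agonist, in both repeats and first screen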); conditions: Fluo-4 calcium flux, at 10 µM, serotonin added at its EC20 dose; hits give high values
# [22] = nonspecific calcium rise without TRPC4 – cell-based, HEK293 mu-opioid receptor line, counter-screen for TRPC4 activator project, confirmation (AID 449723;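 active = hit in primary screen, with calcium signal over 5 SD above buffer well mean in both duplicates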;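 note: counter screen cells carry the mu-opioid receptor alone and lack TRPC4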); conditions: HEK293 mu-opioid cells, Fluo-4 calcium fluorescence, at 10 µM; hits give high values
# [23] = nonspecific potentiation of DAMGO calcium response – cell-based, HEK293 mu-opioid receptor line, counter-screen for TRPC4 allosteric potentiator project, confirmation (AID 449724;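 active = calcium signal rise more than 3 SD above the low-dose agonist control mean, in both duplicate plates and the primary screen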); conditions: HEK293 mu-opioid receptor cells, Fluo-4 calcium flux, at 10 µM, compound added before EC20 DAMGO stimulus; hits give high values
# [24] = target: Voltage-gated inwardly rectifying potassium channel KCNH2 (Homo sapiens) (UniProt Q12809); assay: hERG block by Kir2.1 inhibitor candidates – cell-based, thallium flux, counter-screen for Kir2.1 inhibitor project (AID 2236; call rule not given here;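 note: host cells are CHO cells stably expressing hERG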); conditions: hERG-expressing cells, at 10 µM; hits give high values
# Sequence of Voltage-gated inwardly rectifying potassium channel KCNH2 (Homo sapiens) (Q12809 whole entry, looked up): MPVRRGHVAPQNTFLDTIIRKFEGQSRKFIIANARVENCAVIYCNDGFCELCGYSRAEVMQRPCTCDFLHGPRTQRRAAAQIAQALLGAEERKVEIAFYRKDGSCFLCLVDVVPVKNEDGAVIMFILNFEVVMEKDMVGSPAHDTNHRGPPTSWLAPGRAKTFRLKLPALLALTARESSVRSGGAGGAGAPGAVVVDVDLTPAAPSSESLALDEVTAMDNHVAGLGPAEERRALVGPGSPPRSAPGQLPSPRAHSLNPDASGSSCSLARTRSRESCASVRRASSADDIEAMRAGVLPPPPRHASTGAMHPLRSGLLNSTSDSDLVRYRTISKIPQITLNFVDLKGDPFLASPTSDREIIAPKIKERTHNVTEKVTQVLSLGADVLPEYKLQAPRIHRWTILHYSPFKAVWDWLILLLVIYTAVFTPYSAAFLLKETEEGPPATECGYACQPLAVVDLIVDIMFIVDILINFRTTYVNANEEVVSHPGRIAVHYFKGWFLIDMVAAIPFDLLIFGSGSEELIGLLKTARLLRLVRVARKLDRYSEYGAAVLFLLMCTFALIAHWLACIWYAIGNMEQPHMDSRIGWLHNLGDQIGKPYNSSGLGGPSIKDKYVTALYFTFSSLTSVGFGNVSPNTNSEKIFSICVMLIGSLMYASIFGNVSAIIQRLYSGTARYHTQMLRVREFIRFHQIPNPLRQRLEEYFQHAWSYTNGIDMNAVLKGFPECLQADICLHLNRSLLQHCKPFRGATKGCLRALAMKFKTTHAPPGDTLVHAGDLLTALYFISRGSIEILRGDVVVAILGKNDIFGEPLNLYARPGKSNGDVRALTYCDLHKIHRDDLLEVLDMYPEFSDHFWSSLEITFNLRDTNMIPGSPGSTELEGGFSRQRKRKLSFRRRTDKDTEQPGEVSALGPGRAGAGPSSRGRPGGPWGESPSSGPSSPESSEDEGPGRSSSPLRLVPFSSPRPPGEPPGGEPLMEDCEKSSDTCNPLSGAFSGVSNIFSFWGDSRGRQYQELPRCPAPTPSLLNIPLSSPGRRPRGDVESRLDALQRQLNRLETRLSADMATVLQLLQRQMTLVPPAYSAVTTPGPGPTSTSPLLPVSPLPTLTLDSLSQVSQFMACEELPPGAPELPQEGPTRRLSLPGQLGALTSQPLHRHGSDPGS
# [25] = target: Potassium channel subfamily K member 9 (Homo sapiens) (UniProt Q9NPC2); assay: human KCNK9 potassium channel blockers – cell-based, selectivity assay for Kir2.1 inhibitor project (AID 2329; call rule not given here); conditions: KCNK9-expressing cells, ion flux inhibition, at 10 µM; hits give high values
# [26] = target: Inward rectifier potassium channel 2 (Mus musculus) (UniProt P35561); assay: Kir2.1 potassium current inhibition – cell-based, secondary, automated electrophysiology, Kir2.1 inhibitor project (AID 463252; call rule not given here); conditions: Kir2.1 cells, automated patch-clamp current inhibition, at 25 µM; hits give high values
smiles,measurement,setting,value
CCCCOC(=O)Cn1c(=O)n(CC(=O)OCCCC)c2cc(C)ccc21,outcome,[1],inactive
same,outcome,[2],inactive
C=CCNC(=S)/N=c1/ccccn1Cc1ccccc1,"Tl flux remaining, % of negative control (hits give low values)",[1],64% (active)
same,outcome,[2],inactive
COc1ccc(CCC(C)N2CCc3ccccc3C2)cc1 (stereo not given),"Tl flux remaining, % of negative control (hits give low values)",[1],25.5% (active)
same,outcome,[2],inactive
Clc1c(OCCCn2ccnc2)ccc2ccccc12,outcome,[1],inactive
same,outcome,[2],inactive
COc1cc(/C=N/O)cc(Br)c1OS(=O)(=O)c1ccc(C)cc1,"Tl flux remaining, % of negative control (hits give low values)",[1],57.5% (active)
same,outcome,[2],inactive
COCCNC(=O)COc1ccc(N(C)S(=O)(=O)c2ccc3ccccc3c2)cc1,"Tl flux remaining, % of negative control (hits give low values)",[1],58% (active)
same,outcome,[2],inactive
O=C(CCl)N(Cc1cccc([N+](=O)[O-])c1)c1cccc(Cl)c1,outcome,[1],inactive
same,outcome,[2],inactive
COc1cc(CNCc2ccc(OC)c3ccccc23)cc(OC)c1OC,"Tl flux remaining, % of negative control (hits give low values)",[1],51% (active)
same,outcome,[2],inactive
CN(Cc1ccccc1)CC(O)COc1ccc(CNCc2cc3ccccc3s2)cc1 (stereo not given),"Tl flux remaining, % of negative control (hits give low values)",[1],33.5% (active)
same,FluxOR signal as % of negative control (100 = no effect),[2],74.5% (active)
NC(N)=Nc1nc(-c2ccccc2)c2cc(Cl)ccc2n1,outcome,[1],inactive
same,outcome,[2],inactive
Cc1ccc(C(=O)Nc2nnc(C3=COCCO3)o2)cc1C,outcome,[1],inactive
same,outcome,[2],inactive
same,activity increase over 3SD of controls,[3],50.1% (active)
same,activation over 3SD threshold,[4],-7.9%
same,"potentiation, less the hit threshold",[5],4.5% (active)
same,activity over 3SD threshold,[6],-30.3%
same,outcome,[7],inactive
same,outcome,[8],inactive
same,outcome,[9],inactive
same,outcome,[10],inactive
same,outcome,[11],inactive
same,inhibition,[12],66% (active)
same,inhibition,[13],44% (active)
same,outcome,[14],inactive
same,outcome,[15],inactive
same,outcome,[16],inactive
same,outcome,[17],inactive
same,outcome,[18],inactive
same,outcome,[19],inactive
same,inhibition,[20],42.2% (active)
same,outcome,[21],inactive
same,outcome,[22],inactive
same,outcome,[23],inactive
CC1=NN(C(=O)c2ccc(Br)cc2)C(O)(c2ccccc2)C1 (stereo not given),outcome,[1],inactive
same,FluxOR signal as % of negative control (100 = no effect),[2],73.5% (active)
same,activity increase over 3SD of controls,[3],-19%
same,activation over 3SD threshold,[4],-5.7%
same,"potentiation, less the hit threshold",[5],-11.5%
same,activity over 3SD threshold,[6],-31.6%
CC1(C)NC(=O)N(CCCCSc2ccc(Cl)cc2)C1=O,"Tl flux remaining, % of negative control (hits give low values)",[1],46% (active)
same,outcome,[2],inactive
same,outcome,[24],inactive
same,outcome,[25],inactive
same,inhibition,[26],40.8% (active)
CCc1ccccc1NC(=O)[C@@H]1CCC(=O)N1C1OC(=O)c2c1ccc(OC)c2OC (stereo not given in full),outcome,[1],inactive
same,outcome,[2],inactive
same,activity increase over 3SD of controls,[3],82.8% (active)
same,activation over 3SD threshold,[4],55% (active)
same,"potentiation, less the hit threshold",[5],-19.6%
same,activity over 3SD threshold,[6],-22%

# Source: PubChem BioAssay
